Sampled rows, rich in hits. Any-hit rate of the full collection: about 8%.
KB-3-1 tox: qHTS assay for MDR1-selective chemotherapeutics: Primary screen using the parental adenocarcinoma cell KB-3-1; 400,000 tested, 1.4% active; KB-3-1 viability, CellTiter-Glo ATP luminescence, 72 h; Potency, µM (series often up to 46.1 µM), hits mostly cytotoxic; also: nearly all actives have a fitted effect of over 60% in size
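Cells are dispensed, compounds pinned in, plates held at 37 °C for 72 h, then CellTiter-Glo is added and luminescence read after 10 minutes. Cell line: parental KB-3-1 in phenol-red-free DMEM, 10% FBS.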
MCF10A rereplic: A quantitative high throughput screen for small molecules that induce DNA re-replication in MCF 10a normal breast cells; MCF 10A DNA re-replication, Hoechst nuclear intensity, 48 h; 350,000 tested, 2.9% active; AID 624296, 2012; Potency, µM (series often up to 46.1 µM), hits mostly activators; also: nearly all actives have a fitted effect of over 50% in size
HT1080 IDH1KD tx: qHTS for induction of synthetic lethality in tumor cells producing 2HG: qHTS for the HT-1080-IDH1KD cell line; 360,000 tested, 2% active; HT-1080 IDH1 knockdown viability, ATP luminescence, 48 h; Potency, µM (top dose mostly 46.1 µM), hits mostly cytotoxic
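% activity derives from luminescence (CellTiter-Glo), normalised to DMSO and no-cell wells. HT-1080-IDH1KD cells, 750/well, had 48 h compound exposure at 37 °C.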
SW480 rerep: A quantitative high throughput screen for small molecules that induce DNA re-replication in SW480 colon adenocarcinoma cells; SW480 DNA re-replication, Hoechst DNA content imaging, 48 h; Potency, µM (doses to about 46.1 µM), actives largely listed as activators; 340,000 tested, 1.8% active; also: nearly all actives have a fitted effect of over 55% in size
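Compounds, transferred as 23 nL by pin tool, were incubated with cells for 48 hr; DNA content per nucleus was then quantified by Hoechst staining and fluorescence plate imaging.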
HT1080-NT tox: qHTS for induction of synthetic lethality in tumor cells producing 2HG: qHTS for the HT-1080-NT fibrosarcoma cell line | HT-1080-NT fibrosarcoma viability, CellTiter-Glo ATP luminescence, 48 h | AID 686970, 2013 | 360,000 tested, 1.6% active | Potency, µM (top dose mostly 46.1 µM), most hits filed as cytotoxic;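 also: NT is the 2HG producing partner of a matched IDH1 knockdown line; nearly all actives have a fitted effect of over 55% in size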
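A 48-hour cytotoxicity screen used HT-1080-NT cells plated 2 hours before compound delivery. ATP-based CellTiter-Glo luminescence measured viability, normalized to DMSO and no-cell controls.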
KB-V1 MDR tox: qHTS assay for MDR1-selective chemotherapeutics: Primary screen using the drug-selected MDR subline cells KB-V1; KB-V1 MDR cells viability, CellTiter-Glo, 72 h; Potency, µM (series often up to 46.1 µM), actives largely listed as cytotoxic; 400,000 tested, 3.4% active; also: nearly all actives have a fitted effect of over 60% in size
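Cytotoxicity via CellTiter-Glo luminescence after 72 h compound exposure at 37 degrees C. Cells: drug-selected KB-V1 line, DMEM phenol-red free plus 10% FBS. Compounds tested at multiple concentrations; normalized data fitted to concentration-effect curves.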
A number is an active result; i = inactive; ? = inconclusive; nt = not tested or not shown; [ ] = another dose, or the depositor's remark. Calls follow the shape of the dose curve; as a rule, active = well fitted curve in the direction sought with a large enough effect; inconclusive = small, poorly fitted or top-dose-only effect, or another doubt; inactive = no such curve, though single readings can be large; an effect the other way counts as inactive or inconclusive.

SMILES	KB-3-1 tox	MCF10A rereplic	HT1080 IDH1KD tx	SW480 rerep	HT1080-NT tox	KB-V1 MDR tox
COc1ccc(S(=O)(=O)N2CCCCCC2)cc1C(=O)N(C)Cc1ccc(Cl)cc1Cl	?	2.1µM	?	i	?	i
CC1=C(C(=O)N(C(C)C)C(C)C)CC(CC(=O)NCc2cccc3ccccc23)C(=O)N1Cc1ccc(C(C)(C)C)cc1 (centres undefined)	23µM	nt	?	nt	?	?
CCOC(=O)c1ccccc1NC(=O)CN1C(=O)CC(c2ccccc2)Sc2ccccc21 (centres undefined)	?	nt	nt	nt	nt	12µM
COc1ccc(OC)c(NC(=O)c2cc3cc(C)ccc3n2C)c1	i	nt	nt	nt	nt	i
CCOC(=O)c1cccc(NC(=O)c2cc3c(=O)n(Cc4cccnc4)ccc3nc2C)c1	i	nt	nt	nt	nt	i
CCCCC(=O)Nc1cccc(-c2nc3ccccc3s2)c1	i	nt	nt	nt	nt	i
CCN(CC)c1ccc(-c2nn3c(-c4cccnc4)nnc3s2)cc1	21µM	5.2µM	i	21µM	i	7.3µM
NNC(=O)c1c(O)c2cccc3c2n(c1=O)CCC3	i	21µM	i	i	i	?
COc1ccc([N+](=O)[O-])cc1/C=N/NC(=O)c1nonc1N	i	16µM	i	18µM	?	i
COc1ccc2c(c1)CC(C(=O)Nc1c(C)cc(C)cc1C)CO2 (centres undefined)	i	nt	nt	nt	nt	i
O=C(C1CN(C(=O)c2cc3cc(Cl)ccc3o2)c2ccccc2O1)N1CCCCC1 (centres undefined)	?	?	i	i	i	21µM
Cn1c(SCc2ccccc2Cl)nc(=O)c2c1NC(=O)CC2c1cc(F)ccc1F (centres undefined)	i	nt	nt	nt	nt	i
O=[N+]([O-])c1cc(-c2nc(-c3ccccc3)no2)ccc1N1CCOCC1	i	nt	nt	nt	nt	i
O=C1NC(Cc2ccc(O)cc2)c2nc3cc(Cl)ccc3c(=O)n2-c2cc3ccccc3cc21 (centres undefined)	?	nt	16µM	nt	23µM	?
CC1CCc2cc(F)ccc2N1C(=O)CSc1nnc2c(n1)[nH]c1ccccc12 (centres undefined)	i	?	?	i	i	16.4µM
Cc1ccccc1CS(=O)(=O)Cc1ccc(C(=O)NCCc2ccc(Cl)cc2)o1	i	nt	nt	nt	nt	i
CN(C)c1ccc2ccc3cccc4ccc1c2c34	i	nt	nt	nt	nt	i
COc1cccc(C2=CC(c3ccccc3)n3nnnc3N2)c1 (centres undefined)	?	i	?	i	7.9µM	6.5µM
Clc1ccc(Cn2c(/C=C/c3ccco3)nc3ccccc32)cc1	i	21µM	?	i	?	i
COc1ccc(N2C(=O)NC3CC2(C)Oc2ccc(Cl)cc23)cc1OC (centres undefined)	?	?	i	?	i	?
CCCNC(=O)c1cc2n(n1)CCCN(Cc1ccc(F)cc1)C2=O	i	nt	nt	nt	nt	i
CCOc1ccc(CNC(=O)C2CCCN(S(=O)(=O)c3ccc4c(c3)CCCC(=O)N4)C2)cc1 (centres undefined)	?	nt	nt	nt	nt	i
Cc1nn2c(COc3ccc(NC(=O)c4ccccc4Cl)cc3)nnc2c2ccccc12	?	2.9µM	15µM	8.2µM	?	?
O=C(CSc1nc2c([nH]c3ccccc32)c(=O)n1-c1ccc(F)cc1)NCc1ccc(F)cc1	i	nt	nt	nt	nt	i
CC(O)CNc1ncnc2nc[nH]c12 (centres undefined)	i	i	i	i	i	i
SMILES	KB-3-1 tox	MCF10A rereplic	HT1080 IDH1KD tx	SW480 rerep	HT1080-NT tox	KB-V1 MDR tox
COc1ccccc1-c1nnc(SC2CCc3ccccc3NC2=O)s1 (centres undefined)	i	i	i	i	i	5.8µM
CC(C)(C)n1[nH]c2c3c(ccc2c1=O)C(=O)c1ccccc1C3=O	?	i	?	11.6µM	?	?
CN1CC=C2C(C#N)=C(N)C(C#N)(C#N)[C@H](c3ccoc3)[C@H]2C1	i	i	i	i	i	i
Cc1ccsc1C=Nc1ccc(O)cc1	i	?	23.1µM	?	i	i
O=C(NCCOCCn1c(=O)oc2ccccc21)Nc1ccc(F)cc1F	i	nt	nt	nt	nt	i
Cc1cc(C)c2sc(N(CCCN(C)C)C(=O)c3ccc(Br)s3)nc2c1	i	?	?	?	23µM	i
Nc1ccc2c(c1)C(=O)c1ccccc1-2	i	i	i	?	i	i
COc1ccc(OCC(=O)Nc2ccccc2N2CCN(C)CC2)cc1	i	i	i	i	i	i
O=C(CSc1nc(-c2ccc(Cl)cc2)cs1)Nc1cccc([N+](=O)[O-])c1	?	i	?	i	16µM	?
CC(C)OCCCNC(=O)c1cccs1	i	i	i	i	i	i
O=S(=O)(NC1c2cccc3cccc(c23)C1N1CCN(CCO)CC1)c1ccccc1 (centres undefined)	?	23µM	?	i[9.22 µM]	i	?
Nc1c(C(=O)c2ccc(Cl)cc2)sc2c1c(=O)[nH]c(=O)n2-c1ccccc1	i	?	i	i	i	i
O=S(=O)(O)CC(S)CS (centres undefined)	nt	i	nt	i	nt	nt
CCC[N+]1(CC#CCC(c2ccccc2)c2ccccc2)CCCCC1	2.59µM	i	?	i	i	i
Cc1ccc(C)c(NC(=O)CCS(=O)(=O)c2cccc3nsnc23)c1	i	nt	nt	nt	nt	i
O=C1c2ccccc2C(=O)c2c1cccc2N1CCCC1	i	i	i	i	i	15µM
COc1ccc2cc(CN(CC3CCCO3)C(=S)Nc3ccccc3)c(=O)[nH]c2c1 (centres undefined)	5.8µM	13µM	15µM	16µM	26µM	21µM
Cc1ccc(C)c(NNC(=O)C(=O)NNc2cc(C)ccc2C)c1	i	i	i	i	i	i
C/C(=C(/CCO)SSCC1CCCO1)N(C=O)Cc1cnc(C)nc1N (centres undefined)	i	?	i	i	i	i
CC1=NN(C(=O)CSCc2ccccc2)C(O)(c2ccc(Cl)cc2)C1 (centres undefined)	i	?	i	i	i	i
CCOc1cccc(-c2nnc3sc(COc4ccc(Cl)cc4)nn23)c1	21µM	?	i	i	i	?
COCCCNC(=O)CCCCn1c(=O)c2ccccc2n(CC(=O)Nc2ccc(C)cc2C)c1=O	i	nt	nt	nt	nt	i
Cc1sc2ncnc(N3CCC(C(=O)Nc4ccc(Br)cc4Br)CC3)c2c1C	?	i	i	i	i	5.8µM
CCNC(=O)COC(=O)c1cc(=O)[nH]c2ccccc12	i	i	i	i	i	i
CCc1ccc(NC(=O)c2sc3nc(C)c(Cl)c(C)c3c2NC(=O)c2ccccc2OC)cc1	?	nt	nt	nt	nt	i
